This is an account of results in publication PMC8222333, “AsCas12a ultra nuclease facilitates the rapid generation of therapeutic cell medicines”.

B1: ACGG (dsDNA)
DNA 1: GCTATCTAGTGCTCAGTACGCACTGACGGAGGAAACTTCTGGCAGGACCAGGTCATGAGATCGGAAGAGCACACGTCTGAACTCCAGTCA
DNA 2: TGACTGGAGTTCAGACGTGTGCTCTTCCGATCTCATGACCTGGTCCTGCCAGAAGTTTCCTCCGTCAGTGCGTACTGAGCACTAGATAGC
RNA: AAUUUCUACUCUUGUAGAUAGGAAACUUCUGGCAGGACC
B2: AGGC (dsDNA)
DNA 1: B1 DNA 1 with C27G, G29C
DNA 2: B1 DNA 2 with C62G, G64C
RNA: B1 RNA
B3: AGCG (dsDNA)
DNA 1: B1 DNA 1 with C27G, G28C
DNA 2: B1 DNA 2 with C63G, G64C
RNA: B1 RNA
B4: CAAG (dsDNA)
DNA 1: B1 DNA 1 with A26C, C27A, G28A
DNA 2: B1 DNA 2 with C63T, G64T, T65G
RNA: B1 RNA
B5: ATCG (dsDNA)
DNA 1: B1 DNA 1 with C27T, G28C
DNA 2: B1 DNA 2 with C63G, G64A
RNA: B1 RNA
B6: ACGT (dsDNA)
DNA 1: B1 DNA 1 with G29T
DNA 2: B1 DNA 2 with C62A
RNA: B1 RNA
B7: CAAA (dsDNA)
DNA 1: B1 DNA 1 with A26C, C27A, G28A, G29A
DNA 2: B1 DNA 2 with C62T, C63T, G64T, T65G
RNA: B1 RNA
B8: AGCA (dsDNA)
DNA 1: B1 DNA 1 with C27G, G28C, G29A
DNA 2: B1 DNA 2 with C62T, C63G, G64C
RNA: B1 RNA
B9: AGCC (dsDNA)
DNA 1: B1 DNA 1 with C27G, G28C, G29C
DNA 2: B1 DNA 2 with C62G, C63G, G64C
RNA: B1 RNA
B10: ATGG (dsDNA)
DNA 1: B1 DNA 1 with C27T
DNA 2: B1 DNA 2 with G64A
RNA: B1 RNA
B11: AGAT (dsDNA)
DNA 1: B1 DNA 1 with C27G, G28A, G29T
DNA 2: B1 DNA 2 with C62A, C63T, G64C
RNA: B1 RNA
B12: AGAG (dsDNA)
DNA 1: B1 DNA 1 with C27G, G28A
DNA 2: B1 DNA 2 with C63T, G64C
RNA: B1 RNA
B13: ATAC (dsDNA)
DNA 1: B1 DNA 1 with C27T, G28A, G29C
DNA 2: B1 DNA 2 with C62G, C63T, G64A
RNA: B1 RNA
B14: AGAC (dsDNA)
DNA 1: B1 DNA 1 with C27G, G28A, G29C
DNA 2: B1 DNA 2 with C62G, C63T, G64C
RNA: B1 RNA
B15: AGCT (dsDNA)
DNA 1: B1 DNA 1 with C27G, G28C, G29T
DNA 2: B1 DNA 2 with C62A, C63G, G64C
RNA: B1 RNA
B16: ATCC (dsDNA)
DNA 1: B1 DNA 1 with C27T, G28C, G29C
DNA 2: B1 DNA 2 with C62G, C63G, G64A
RNA: B1 RNA
B17: CAAC (dsDNA)
DNA 1: B1 DNA 1 with A26C, C27A, G28A, G29C
DNA 2: B1 DNA 2 with C62G, C63T, G64T, T65G
RNA: B1 RNA

Positions count from the first letter of the chain named.
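Further: relative affinity from the bound to unbound sequence frequency ratio in Spec-seq.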

One assay concerns the target dAsCas12a S542R (Acidaminococcus sp., UniProt U2UMQ6 1-1307, S542R;D908A;E993A;D1235A). Put plainly: Spec-seq (native PAGE EMSA with sequencing of bound and unbound); 25 mM Tris-HCl pH 7.4, 150 mM KCl, 5 mM MgCl2, 10% glycerol, 1 mM DTT, 40 ng/uL salmon sperm DNA; 400 nM Cas12a, 480 nM crRNA, 50 nM library, 37 C 1 h; native PAGE at room temperature; high values mean tight binding. Conditions: protein: recombinant.
In the case of B1, the binding signal was -8.37 lnKA.

B2: the binding signal was -8.3 lnKA.

Turning to B3, the binding signal was -8.91 lnKA.

As for B4, the binding signal was -8.58 lnKA.

With B5, the binding signal was -6.64 lnKA.

B6: the binding signal was -8.74 lnKA.

As for B7, the binding signal was -8.57 lnKA.

As for B8, the binding signal is -8.4 lnKA.

For B9, the binding signal is -8.34 lnKA.

As for B10, the binding signal is -8.74 lnKA.

For B11, the binding signal is -8.54 lnKA.

As for B12, the binding signal was -8.48 lnKA.

For the molecule B13, the binding signal is -8.39 lnKA.

B14: the binding signal is -8.52 lnKA.

Take B15: the binding signal is -8.99 lnKA.

B16: the binding signal is -4.3 lnKA.

With B17, the binding signal was -8.83 lnKA.

The target of a further assay is d-enCas12a (Acidaminococcus sp., UniProt U2UMQ6 1-1307, E174R;S542R;K548R;D908A;E993A;D1235A). Described as above. Conditions: protein: recombinant.
Take B1: the binding signal was -6.05 lnKA.

In the case of B2, the binding signal was -5.79 lnKA.

For the molecule B3, the binding signal was -4.77 lnKA.

With B4, the binding signal is -5.75 lnKA.

In the case of B5, the binding signal was -3.44 lnKA.

With B6, the binding signal is -5.85 lnKA.

Turning to B7, the binding signal was -5.66 lnKA.

Take B8: the binding signal was -3.23 lnKA.

As to B9, the binding signal was -2.31 lnKA.

As to B10, the binding signal is -5.71 lnKA.

As for B11, the binding signal is -5.75 lnKA.

As for B12, the binding signal is -5.79 lnKA.

As for B13, the binding signal is -4.61 lnKA.

Regarding B14, the binding signal was -5.69 lnKA.

With B15, the binding signal is -4.97 lnKA.

In the case of B16, the binding signal is -0.902 lnKA.

As for B17, the binding signal is -5.54 lnKA.

Another assay deals with d-enCas12a-Ultra (Acidaminococcus sp., UniProt U2UMQ6 1-1307, E174R;S542R;K548R;M537R;F870L;D908A;E993A;D1235A). The assay is described as above. To be noted: protein: recombinant.
Consider B1, for which the binding signal is -3.43 lnKA.

For B2, the binding signal is -3.34 lnKA.

Regarding B3, the binding signal is -1.73 lnKA.

As to B4, the binding signal is -3.48 lnKA.

Regarding B5, the binding signal was -0.793 lnKA.

For B6, the binding signal is -3.49 lnKA.

As for B7, the binding signal was -3.35 lnKA.

On to B8, for which the binding signal was -0.786 lnKA.

B9: the binding signal is -0.527 lnKA.

On to B10, for which the binding signal is -3.4 lnKA.

On to B11, for which the binding signal is -3.47 lnKA.

As for B12, the binding signal is -3.32 lnKA.

In the case of B13, the binding signal was -1.84 lnKA.

In the case of B14, the binding signal is -3.24 lnKA.

In the case of B15, the binding signal is -1.83 lnKA.

Turning to B16, the binding signal was -0.294 lnKA.

In the case of B17, the binding signal was -3.19 lnKA.
